Assay results taken from ChEMBL document CHEMBL4513216, “Probing the Open Global Health Chemical Diversity Library for Multistage-Active Starting Points for Next-Generation Antimalarials” (ACS Infect Dis, 2020).
The whole screen tested about 69,000 compounds, of which about 8,600 (12%) showed an effect of 50% or more. What follows is part of a selection rich in strong results, with near analogues and random picks from the rest.

Tested on: Plasmodium berghei
Experiment: Screen against P. berghei liver stage (PbLuc), transformed with Luciferase, at 10uM
Assay type: functional, HepG2
Details: tested at 10 uM

Compound | INHIBITION [%]
COCC(Nc1nc(N(C)C)nc2c1CCNCC2)c1ccccn1 (stereo unspecified) | 34.9
COC(C)(CNS(=O)(=O)c1cccnc1)c1ccccc1F (stereo unspecified) | 12.1
CN1CCN(CCO)C(=O)C12CCN(Cc1ccsc1)CC2 | 18.2
COC(=O)CNC(=O)c1c(-n2cnnn2)sc2c1CCCC2 | -5.59
O=c1n(Cc2cccc(C(F)(F)F)c2)nc2ncccn12 | -39.3
Cc1cccc(C(=O)N2C[C@@H]3CCN(C(C)C)C[C@@H]3C2)c1 | -38.1
O=C(Cc1ccccn1)N1C[C@H]2CC[C@@H](C1)N(Cc1ccccc1)C2=O | -4.86
CCN(CC)CCNC(=O)c1ccc(Cl)c(NS(C)(=O)=O)c1 | 18.6
Cc1nc(COCc2nc3c(o2)CN(C(=O)c2ccc[nH]2)C3)cs1 | -13.9
FC(F)(F)c1ccc2nc([C@H]3CCN(C4CCOCC4)C3)[nH]c2c1 | 53
COc1ccc(C2SCC(=O)Nc3ccsc32)cc1OC (stereo unspecified) | 3.68
Nc1nccnc1CC1CCCN(Cc2c[nH]c3ccccc23)C1 (stereo unspecified) | 24.8
Cc1nn(C)c(N(C)C)c1CNC(C)COc1ccc(F)cc1 (stereo unspecified) | -59.4
Cc1cccc(C)c1NC(=O)c1cc(S(N)(=O)=O)c(C)o1 | 52.7
CC(=O)N(Cc1ncc(C)o1)C1CCN(Cc2ccon2)C1 (stereo unspecified) | 3.73
Cc1ncsc1CN1C[C@@H]2COC[C@]2(C(=O)NC2CC(F)(F)C2)C1 | 32.1
Cc1nc2c(c(NC(C)C)n1)CCN(C(=O)c1cc[nH]n1)CC2 | 34.6
O=C(Cn1c(=O)oc2ccccc21)NCC1(O)CCc2ccccc21 (stereo unspecified) | -27.3
N#CC1(NC(=O)COC(=O)Cc2cc(Cl)c3c(c2)OCCO3)CCCC1 | 38.9
COCC1c2nnn(C)c2CCN1C(=O)COc1ccccc1OC (stereo unspecified) | 53
O=C(c1cc[nH]n1)N1CC[C@@H]2CN(Cc3ccccc3)S(=O)(=O)[C@@H]2CC1 | -23.3
Cc1nc2n(n1)CC(NCc1nc(-c3ccccn3)no1)CC2 (stereo unspecified) | 0

Compound | INHIBITION [%]
CC(C)c1noc(CN2CCN(C(=O)c3ccc(F)cc3)CC2)n1 | 16.8
CC(C)c1cc(N2CCC(NS(C)(=O)=O)C2)nc(C(C)C)n1 (stereo unspecified) | 49.6
CC(Nc1cnn(C)c(=O)c1Cl)c1ccc(F)c(F)c1 (stereo unspecified) | 68.9
CN(C)Cc1cccc(C(=O)N2CCCC(n3cncn3)C2)c1 (stereo unspecified) | 29.2
Cc1cccc(CN2C[C@@H]3COC[C@]3(CNC(=O)c3ccno3)C2)n1 | -30
CC(C1CCN(Cc2cnc(-c3cccs3)nc2)CC1)N(C)C (stereo unspecified) | 18.8
COCC1Cn2nnc(-c3cnn(C)c3)c2CN1Cc1ccc(C)s1 (stereo unspecified) | 11.8
CO[C@@H]1CO[C@@]2(CCCN(Cc3nc(C)cs3)C2)C1 | 65.7
Cn1ncnc1NS(=O)(=O)c1ccc(F)cc1 | -3.59
O=C(c1cn(-c2ccc(C(F)(F)F)cn2)nn1)N1CCCCCC1 | 46.1
CC(C)Cc1nc(NC(=O)c2cc(-c3cccnc3)n[nH]2)n[nH]1 | 40.1
CN1CCN(c2ccc(F)cc2NC(=O)NCCn2ccnc2)CC1 | 37.9
O=C(C1CCCC1)N1CC2(CCN(C3COC3)C2)OCc2ccccc21 (stereo unspecified) | 53.2
COc1ccc(CCNC(=O)CN2CCCC2c2noc(C)n2)cc1 (stereo unspecified) | -3.2
CCc1nc(C)cn1C(=O)Nc1ccccc1 | 48.6
Cc1ccc2c(c1)nc1n2[C@@H](CNC(=O)c2ccccn2)COC1 | 57
Cc1cccc(C(=O)N2CCn3cc(CN4CCCCC4)nc3C2)n1 | 49.7
Cn1cccc1C(=O)N1CCn2nnc(COc3cccnc3)c2C1 | -6.21
CS(=O)(=O)N1CCC(c2cncc(Cl)n2)CC1 | -1.16
CN1N=C(C(=O)NCCc2ccc(OC3CCCC3)cc2)CCC1=O | 45.4
O=C([C@H]1C[C@H]2OCC[C@H]2N(CC2CC2)C1)N1CCCCO1 | 29.9
CC(O)(CNC(=O)c1cccnc1-n1cccn1)c1ccco1 (stereo unspecified) | 7.39

Compound | INHIBITION [%]
CCC(NC(=O)c1cc(CC(C)C)nn1C)c1ccnn1C (stereo unspecified) | -18.2
Cc1ccoc1C(=O)NC1CCN(Cc2ccccc2C#N)CC1 | -9.37
CC(C)N1CCC(c2n[nH]cc2-c2ccnc(N)c2)C1 (stereo unspecified) | 26.5
O=C(NCC1OCCc2cn(CC3CCOCC3)nc21)c1ccsc1 (stereo unspecified) | 49.3
CCc1nn(C)c(Cl)c1CN1CCC(Cc2nncn2C)CC1 | -7.25
CC(C)N1CCC(C(=O)N(C)CC(=O)c2ccc(O)cc2)CC1 | 23.6
CN(Cc1ccco1)C(=O)CN1CCCC1c1cccs1 (stereo unspecified) | 62.3
O=C(NCc1cccnc1)C1=NN(c2ccccc2)C(=O)CN1 | -19.2
O=C(c1ccncc1)N1C[C@@H]2OCCN(CCN3CCCC3)[C@@H]2C1 | 32.2
CCc1cc(NCCCC2CCOC2)n2nccc2n1 (stereo unspecified) | 48.1
CCCc1noc(C2CCN(S(=O)(=O)c3cccs3)CC2)n1 | 4.97
Cc1nn(CCc2nnc(NCC(C)C)s2)c(C)c1Br | 7.38
CCc1cnc(N)nc1NC(C)c1cnn(C)c1 (stereo unspecified) | 17.8
CN(C)c1cc(CNC(=O)Nc2ccc(F)cc2)ccn1 | 17.8
c1cncc(N2CCOCC3(CCCN(c4nncs4)C3)C2)c1 (stereo unspecified) | 43.2
O=C1NC2(CCN(Cc3ccccc3Cl)CC2)CC1c1ccccc1 (stereo unspecified) | 68.4
O=C1CCCN1CCCN1CCCCC1Cn1cncn1 (stereo unspecified) | 50.4
Cc1ccc(S(C)(=O)=O)cc1C(=O)N1CCCC(n2cncn2)C1 (stereo unspecified) | -12.1
CC(C)C1CC(=O)Nc2c1cnn2Cc1ccco1 (stereo unspecified) | 7.85
COc1ncccc1CNC(=O)NCCNS(C)(=O)=O | -9.37
COC(=O)c1cc(OCC2CCC2)cc(C(=O)NCC(C)(C)O)c1 | 40.2
CCCn1nccc1-c1cc(C2CCN(S(C)(=O)=O)CC2)ccn1 | 55.6

Compound | INHIBITION [%]
CN(CCc1ccccn1)C(=O)Nc1cccnc1-n1cccn1 | -19.2
NC(=O)c1sc2ccccc2c1C1CCN(S(=O)(=O)N2CCOCC2)C1 (stereo unspecified) | -24.4
CCn1ncc2c1C(COC)CN(Cc1ccc(OC)cc1)C2 (stereo unspecified) | 42.1
CC(CNC(=O)N1CCSCC1)Cc1cccs1 (stereo unspecified) | -18.2
Cc1cccc(CNC(Cc2ccsc2)c2nc(C)c(C)s2)n1 (stereo unspecified) | 91.6
Cc1cccc(CN2C[C@@H]3CN(C(=O)c4cnccn4)C[C@@H]3C2=O)n1 | 43.2
O=C(C1CCOC1)N1CCN(CC2CC2)c2ccccc21 (stereo unspecified) | 42.8
Cc1cnc(N2CC[C@H]3[C@@H]2CCC(=O)N3c2ccccc2)nc1 | 2.7
Cc1cccc2c1OCCCC2NCc1nnc2n1CCCCC2 (stereo unspecified) | 86.8
CS(=O)(=O)N1CCC(CNc2cc(Cl)ccc2C#N)CC1 | -13.9
COc1ccc(C(CNC(=O)c2c(C)noc2C)N(C)C)cc1 (stereo unspecified) | 50.75
Cc1cc(C)n(CC2CN(c3nnc(C)c(C)c3C#N)CCO2)n1 (stereo unspecified) | 53.1
CNc1nc(C(=O)N2CCCn3nc(C(=O)N4CCCC4)cc3C2)cs1 | 26.5
O=C(CN(C1=NCCCC1)c1ccccc1)c1ccc2c(c1)OCCO2 | 33.3
CN(C)C(=O)C1CCCN(C(=O)c2ccccc2-n2cc(CN)cn2)C1 (stereo unspecified) | 50.8
Cc1nc(C)c(CC(=O)N2CCC(c3ccn4nccc4n3)CC2)s1 | 4.13
COc1cc(COCC2CCN(Cc3ccccn3)CC2)cc(OC)c1 | 6.54
CCN(C)C(=O)c1ccnn1-c1ccc2ccccn12 | 51.2
O=C(NCCn1nc2ccccn2c1=O)c1scnc1Cl | 17.02
Cc1cncc(NC(=O)c2ccc(CN3CCC(CO)CC3)cc2)c1 | -12.4
Cc1ccoc1C(=O)NCCS(=O)(=O)N1CCSCC1 | 4.52
Cc1nn2c(N3CCC(O)CC3)cc(-c3ccccc3)nc2c1C | 41.8

Compound | INHIBITION [%]
CNc1cc(CNC(=O)c2ccncc2)nc(-c2ccncc2)n1 | 4.08
COc1ccc2c3c1CN(C(C)=O)CC3=CC(C)(C)CO2 | 52.5
CC(C)CN(Cc1ccccn1)Cc1ccccc1OCC(=O)O | 54.4
Cc1cnn(CCCNC(=O)CCC2CCCCN2C)c1 (stereo unspecified) | 35.1
COc1cc2c(c(OC)c1OC)CCN(CCn1cncn1)CC2 | 52.6
Cc1ccccc1CNC(=O)N1C[C@@H]2C[C@H](C(=O)N3CCCC3)[C@H](C1)O2 | -16.9
CC(C)=CCN1CC2(CCN(C(=O)CCn3ccnc3C)CC2)CC1=O | 27.7
CCOCC(O)CN1CCN(C(=O)c2cc(F)cc(F)c2)CC1 (stereo unspecified) | 3.73
Cc1ccc(=O)n(CC2(O)CCN(Cc3cnn(C)c3)CC2)n1 | -3.31
Cc1ccc(CNCc2cc(Br)c3c(c2)OCO3)cc1 | 45.4
O=C(c1cc[nH]n1)N1CCCC1c1ccccn1 (stereo unspecified) | 13.5
O=C(CNC(=O)Nc1cccc(Cl)c1SC(F)F)NC1CC1 | 29.5
CN(C)c1ncc(CNC(=O)Nc2ccccc2C(F)(F)F)n1C | 36.9
Fc1ccc(OCCCNC2=NCCCN2)cc1 | 35.4
Cn1cnnc1SC1CCc2ccccc2NC1=O (stereo unspecified) | 34.3
CC(C)c1nnc2n1CCN(C(=O)c1ccc3c(c1)CCC3)C2 | -12.2
CC(=O)N1CC2(CCN(C(=O)C3CC3)CC2)c2cc(C)ccc21 | 84.5
CNC(=O)[C@@H]1C[C@@H]2CCN(Cc3ccoc3)C[C@H]2O1 | 30.3
